According to the supplement of paper PMC6555819:

Experiments:
Assay in all cases: PBM binding z-score (relative to random genomic background probes); higher = stronger binding; sequences stand for … in GC…GCGATTGACAGCGTAGAATGAAGG
[1] = test system: FXR:RXRa (NR concentration 270 nM, RXRa partner concentration 90 nM)
Procedure, shortened: (§1)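 Custom Agilent 4×180K protein-binding microarrays carried double-stranded probes. Their 34-nt variable regions held direct-repeat seeds, single-nucleotide variants, half-site ablations and random human genomic background sequences. Arrays were incubated 1 h with ligand-free nuclear receptor dimers in PBS pH 7.4, 2% milk, 0.02% Triton X-100, 1 mM DTT, 0.2 mg/mL BSA and 0.4 mg/ml salmon testes DNA. Antibodies against each partner (one per run) detected binding, and scanned fluorescence was regression-normalized. Binding z-scores use random background probes as reference.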

[2] = test system: LXRa:RXRa (NR concentration 270 nM, RXRa partner concentration 90 nM)
Procedure, shortened: as §1

[3] = test system: LXRa homodimer (NR concentration 270 nM)
Procedure, shortened: as §1

[4] = test system: LXRb:RXRa (NR concentration 270 nM, RXRa partner concentration 90 nM)
Procedure, shortened: as §1

[5] = test system: LXRb homodimer (NR concentration 270 nM)
Procedure, shortened: as §1

[6] = test system: PPARa:RXRa (NR concentration 270 nM, RXRa partner concentration 90 nM)
Procedure, shortened: as §1

[7] = test system: PPARg:RXRa (NR concentration 180 nM, RXRa partner concentration 90 nM)
Procedure, shortened: as §1

[8] = test system: PPARg:RXRa 270nM:90nM, anti-RXR (NR concentration 270 nM, RXRa partner concentration 90 nM)
Procedure, shortened: as §1

[9] = test system: PPARg:RXRa 30nM:10nM, anti-RXR (NR concentration 30 nM, RXRa partner concentration 10 nM)
Procedure, shortened: as §1

[10] = test system: PPARg:RXRa 90nM:30nM, anti-RXR (NR concentration 90 nM, RXRa partner concentration 30 nM)
Procedure, shortened: as §1

[11] = test system: PPARg:RXRa DBDmut IVT, anti-RXR (DBD mutation: RXRa K156A/R161A, NR concentration 270 nM, RXRa partner concentration 90 nM)
Procedure, shortened: as §1

[12] = test system: PPARg:RXRa IVT, anti-PPARg (NR concentration 270 nM, RXRa partner concentration 90 nM)
Procedure, shortened: as §1

[13] = test system: PPARg DBDmut:RXRa IVT, anti-PPARg (DBD mutation: PPARg1 K132A/R137A, NR concentration 270 nM, RXRa partner concentration 90 nM)
Procedure, shortened: as §1

[14] = test system: PPARg DBDmut IVT, anti-PPARg (DBD mutation: PPARg1 K132A/R137A, NR concentration 270 nM)
Procedure, shortened: as §1

[15] = test system: PPARg homodimer (NR concentration 180 nM)
Procedure, shortened: as §1

[16] = test system: PXR:RXRa (NR concentration 270 nM, RXRa partner concentration 90 nM)
Procedure, shortened: as §1

[17] = test system: PXR homodimer (NR concentration 270 nM)
Procedure, shortened: as §1

[18] = test system: RARa:RXR (NR concentration 270 nM, RXRa partner concentration 90 nM)
Procedure, shortened: as §1

[19] = test system: RARa homodimer (NR concentration 270 nM)
Procedure, shortened: as §1

[20] = test system: RARb:RXRa (NR concentration 270 nM, RXRa partner concentration 90 nM)
Procedure, shortened: as §1

Sequence	PBM binding z-score [1]	PBM binding z-score [2]	PBM binding z-score [3]	PBM binding z-score [4]	PBM binding z-score [5]	PBM binding z-score [6]	PBM binding z-score [7]	PBM binding z-score [8]	PBM binding z-score [9]	PBM binding z-score [10]	PBM binding z-score [11]	PBM binding z-score [12]	PBM binding z-score [13]	PBM binding z-score [14]	PBM binding z-score [15]	PBM binding z-score [16]	PBM binding z-score [17]	PBM binding z-score [18]	PBM binding z-score [19]	PBM binding z-score [20]
TCTTGTAGATCAGAAGGTTAAGAAAGCTGGCCAA	0.619	1.02	0.09	1.16	-0.193	1.54	0.167	2.4	3.46	3.03	1.98	0.611	0.0732	-0.22	0.201	0.61	0.0531	0.924	0.498	1.07
TCTTGTAAATCAATAGAGGTTAAGAAAGTGCGCT	0.793	3.32	0.658	1.86	0.26	1.86	0.0624	1.82	3.77	2.44	2.07	0.72	0.946	0.876	0.652	2.65	0.467	1.72	0.812	1.13
GCTTACGGGTCACAGGTTATAGCATGAATAGAAT	6.03	3.91	-0.00317	3.73	0.0394	5.75	7.57	6.67	4.61	6.2	4.72	5.4	2.51	1.47	1.81	3.52	-0.0291	4.84	0.515	4.03
ATATGTAGGTTAAGGGTCACTCAGGTTGGTTCGC	4.78	4.46	1.96	4.27	1.2	6.85	11.8	10.2	10.8	11.2	7.97	8.15	1.94	2.59	3.56	5.09	1.94	6.1	2.24	3.95
CATACTGGGCCAAAAAGGTCATTGATGCCGATAA	3.78	4.56	3.26	4.16	0.973	4.63	2.82	3.82	1.24	3.11	3.46	3.71	0.731	0.232	2.9	4.68	3.77	5.06	2.12	3.82
TCTTGTGGATCAGCAGGTTAAGAAAGCTGGCCAA	0.261	0.254	-0.184	0.0295	-0.411	0.761	-0.589	1.27	2.47	1.83	1.59	0.745	-0.449	0.165	0.237	0.354	-0.204	0.573	0.249	0.338
CCTACTGGGCAAAAGGTCATTGATTCCAATGCTC	4.38	5.09	3.89	4.36	0.466	5.57	10.4	9.29	9.17	9.67	2.57	5.1	-0.086	-0.781	3.07	4.91	1.5	5.73	1.77	4.35
CCTAGTTGGTCAGGAGGTCACACGCCGGATATGA	3.62	3.32	1.92	3.15	0.554	4.05	3.59	3.92	1.69	2.84	1.84	3.74	0.471	-0.188	3.2	4.12	1.31	4.32	1.9	3.71
CCTTACGGGTCAAGGTTTTAGCACGGGTGGTACG	4.88	3.1	0.107	2.74	-0.202	4.56	4.23	4.44	1.43	3.33	2.52	3.36	0.173	-0.72	2.55	2.95	-0.244	4.13	0.944	4.2
CCGACTGGGCCAGAAAGGTTACCATACCATCCGG	0.387	0.792	-0.182	0.895	-0.545	1.88	0.92	0.91	0.0101	0.541	0.593	0.483	-0.91	-1.13	0.203	0.831	-0.302	1.83	-0.242	1.47
CAAACTAGGTCACGAAAGTTCAAAGTCGAATGAC	6.48	7.84	8.43	6.15	1.48	6.14	9.94	8.29	6.58	8.35	8.72	9.1	2.45	4.02	4.73	7.11	8.3	6.02	2.95	5.27
GTTGCTAGGTCAGGTTGGTCAGCTAACGGGTACG	1.81	1.32	0.459	0.947	0.434	1.68	0.88	1.31	-0.115	0.452	2.88	3.16	0.283	-0.614	1.29	0.651	0.178	0.933	0.798	3.4
GCTGCTAGGTCAACTGATGGTCAGCAAAAGCTCG	4.32	3.25	0.157	2.12	0.113	3.81	2.95	3.41	0.384	2.37	4.86	3.95	-0.344	0.121	1.67	1.68	-0.304	2.93	0.266	4.52
ATCTCTAGGTAACAAGTTCAGTGAGAGAGAGGAC	0.938	0.818	0.556	0.613	1.01	1.54	1.41	2.15	0.897	1.64	3.21	3.22	1.3	1.5	1.39	1.73	1.77	0.827	1.3	1.75
